Screening results: PubChem BioAssay, National Center for Advancing Translational Sciences (NCATS)
In the library only some 17% were active in any assay of this set; here they are far more common.
HT1080 IDH1KD tx – kills HT-1080 cells with IDH1 knockdown; Potency, µM (doses to about 46.1 µM), hits mostly cytotoxic; HT-1080 IDH1 knockdown viability, ATP luminescence, 48 h; 360,000 tested, 2% active
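Luminescent ATP read-out (CellTiter-Glo, 10 min at room temperature) after 48 h compound exposure at 37 °C gave viability of IDH1-knockdown HT-1080 cells. Activity was normalised to DMSO and cell-free wells, then fitted as concentration-response curves.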
TDP1 cell noCPT – qHTS for Inhibitors of human tyrosyl-DNA phosphodiesterase 1 (TDP1): qHTS in cells in absence of CPT | DT40 Tdp1-/- hTDP1 cells, no CPT, ATP luminescence, 48 h | Potency, µM (series often up to 46.2 µM), hits mostly inhibitors | 420,000 tested, 15% active | AID 686978, 2013; note: nearly all actives have a fitted effect of over 55% in size
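Seeded 400 DT40-hTDP1 cells/well (vehicle DMSO, no 20 nM CPT); pinned compounds; ≥48 hr at 37 °C; CellTiter-Glo luminescence as viability measure.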
TGFb SMAD3 inh – TGF-b pathway inhibition | HepG2 CAGA-GFP TGF-b/SMAD3 reporter, GFP fluorescence, 18 h; TGF-beta stimulated, 500 pg/mL final | Potency, µM (top dose mostly 46.1 µM), most hits filed as inhibitors | 410,000 tested, 1.2% active; note: nearly all actives have a fitted effect of over 65% in size
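Cell-based qHTS in HEPG2 carrying a CAGA-GFP Smad reporter; compounds added before 500 pg/mL final TGF-beta, 18 h incubation at 37 degrees C, GFP fluorescence quantified per cell by imaging cytometry.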
TDP1 cell CPT – DT40-hTDP1 cell growth loss with CPT | chicken DT40 Tdp1-/-;hTDP1 cells + 20 nM CPT, ATP luminescence, 48 h | Potency, µM (series often up to 46.2 µM), hits mostly inhibitors | 420,000 tested, 12% active | AID 686979; note: nearly all actives have a fitted effect of over 55% in size
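Chicken DT40 Tdp1-/- cells complemented with human TDP1, 400 cells/well, exposed to compounds plus 20 nM camptothecin for at least 48 h at 37 C; viability read as ATP content by CellTiter-Glo luminescence.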
HepG2 viability – kills HepG2 cells in TGF-b inhibitor counter-screen; 410,000 tested, 0.76% active; AID 588856; Potency, µM (top dose mostly 46.1 µM), most hits filed as cytotoxic; HepG2 CAGA-GFP viability, ATP luminescence, 18 h
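CellTiter-Glo luminescence gave cytotoxicity after 18 hours at 37 degrees C. The cells were HepG2 CAGA-GFP in 1% FBS DMEM, stimulated with 500 pg/mL TGF-beta after compound addition. %Activity was normalised to no-cell wells (complete cell-killing) and DMSO (no toxicity), and curves were fitted and classified.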
HT1080NT lethal – kills 2HG-producing HT-1080-NT fibrosarcoma cells; HT-1080-NT fibrosarcoma viability, CellTiter-Glo ATP luminescence, 48 h; Potency, µM (top dose mostly 46.1 µM), hits mostly cytotoxic; 360,000 tested, 1.6% active;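 note: NT is the 2HG producing partner of a matched IDH1 knockdown line; nearly all actives have a fitted effect of over 55% in size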
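A 48-hour cytotoxicity screen used HT-1080-NT cells plated 2 hours before compound delivery. ATP-based CellTiter-Glo luminescence measured viability, normalized to DMSO and no-cell controls.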
A number is an active result; - = inactive; ? = inconclusive; . = no result given. Calls come from the whole dose curve; as a rule, active = well fitted curve in the direction sought with a large enough effect; inconclusive = small, poorly fitted or top-dose-only effect, or another doubt; inactive = no such curve, though single readings can be large; an effect the other way counts as inactive or inconclusive.

SMILES | HT1080 IDH1KD tx | TDP1 cell noCPT | TGFb SMAD3 inh | TDP1 cell CPT | HepG2 viability | HT1080NT lethal
O=C(CCN1C(=O)S/C(=C/c2ccc(Cl)cc2)C1=O)N1CCOCC1 | - | 16µM | ? | 12µM | - | -
CCC(C)c1ccc(S(=O)(=O)N2CCN(C(=O)CN3C(=O)NC(C)(C4CC4)C3=O)CC2)cc1 (centres undefined) | - | - | - | - | - | -
COc1cccc(NC(=O)CSc2nc3c(oc4ccccc43)c(=O)n2Cc2ccco2)c1 | . | 9.2µM | - | 9.2µM | - | .
COc1ccc(Cl)cc1S(=O)(=O)Nc1ccc2[nH]c(=O)[nH]c2c1 | . | 16.4µM | - | 20.6µM | - | .
COc1ccc(-c2nc3ccccc3o2)cc1NC(=O)C(C)(C)Oc1ccc(Br)cc1 | . | . | - | . | - | .
COc1ccc(CNC(=O)c2cc(-c3ccc(Cl)cc3)n[nH]2)cc1 | . | - | - | - | - | .
Cc1cc(C)c(NC(=O)c2cccc3c2C(=O)N(C2CCCCC2)C3)c(C)c1 | - | 16µM | - | ? | - | -
CC(=O)c1cccc(NC(=O)c2nc(-c3ccccc3)oc2C)c1 | - | 15µM | - | ? | - | -
O=C(COC(=O)c1ccc(Br)cc1)NCc1ccc(F)cc1 | - | - | - | - | - | -
O=C(CNc1cc(S(=O)(=O)N2CCCC2)ccc1OCC(F)(F)F)Nc1ccc(SC(F)F)cc1 | - | 3.66µM | - | 1.84µM | - | -
O=C(CCCN1C(=O)/C(=C\c2ccccc2)SC1=S)Nc1cccc(C(=O)O)c1 | - | - | - | - | - | -
CN1CCN(c2ncc3nc(-c4cn(C)c5ccccc45)c(=O)n(C)c3n2)CC1 | . | 23µM | . | 23µM | . | .
CCn1cc(C(=O)N(C)c2cc(C)ccc2OC)c2cc(OC)c(OC)cc2c1=O | - | - | - | - | - | -
CCc1cccc(NC(=O)CN(C)S(=O)(=O)c2ccc3c(c2)CCCN3C(C)=O)c1 | . | ? | - | 21µM | - | .
Cc1ccc(S(=O)(=O)CCC(=O)OCC(=O)N(C)c2ccccc2)cc1 | - | - | - | - | - | -
Cn1nc(C(=O)Nc2cccc(S(=O)(=O)N3CCOCC3)c2)c2ccccc2c1=O | - | - | - | - | - | -
CCOc1ccccc1CNC(=O)Cn1ccc2cc(S(=O)(=O)N3CCCC3)ccc21 | ? | 23µM | - | 18µM | - | -
O=C(CSC1=NNC(c2ccccn2)S1)Nc1ccccc1 (centres undefined) | ? | 1.8µM | ? | 2.1µM | - | ?
CCc1cccc(NC(=O)CSC2=Nc3ccccc3N=C(c3ccc(F)cc3)C2)c1 | . | 13µM | ? | 21µM | - | .
Cc1cc(C)n(CCCN2CCC(C(=O)Nc3cccc(-c4cccc(F)c4)c3)CC2)n1 | - | 18µM | ? | ? | - | -
